{
  "source": "PubChem BioAssay (EPA / NIEHS)",
  "note": "Activity calls are given as the source filed them. How the source made its calls: active means hit-call score of the fitted dose curve at least 0.9, where 1 is the maximum; inactive means score below 0.9.",
  "data": [
    {"read-out": "Potassium channel subfamily K member 1 (KCNK1), KCNK1 (gene 3775)", "assay": "LTEA_HepaRG_KCNK1: Life Technologies and Expression Analysis (LTEA) Assay for Potassium channel subfamily K member 1 (KCNK1) using HepaRG (AID 2283511)", "settings": "mRNA level, 48 h; actives raise or lower the signal", "protocol": "LTEA_HepaRG is a cell based, multiplexed-readout assay that uses HepaRG, a human liver cell line, with measurements taken at 48 hours after chemical dosing on a 96-well plate.LTEA_HepaRG_KCNK1 is one of 102 assay component(s) measured in the LTEA HepaRG cell culture assay. It is a marker of Hyperplasia.Data from the assay component LTEA_HepaRG_KCNK1 was analyzed into 1 endpoint. This assay endpoint, LTEA_HepaRG_KCNK1, was analyzed with bidirectional fitting relative to DMSO as the negative control and baseline of activity. Using a type of inducible reporter, measures of mRNA induction for gain or loss-of-signal activity can be used to understand regulation of transcription factor activity. To generalize the intended target to other relatable targets, this assay endpoint is annotated to the ion channel intended target family, where the subfamily is potassium channel.\nA total of 1060 chemcials from the ToxCast library were tested in eight-point concentration-response experiments. Cell culture and cytotoxicity assays were conducted at Thermo Fisher Scientific's Custom Services facility (Madison, WI). A single lot of human HepaRG cells (Thermo Fisher Scientific, Frederick, MD) was used for the cell culture experiments. 96-well format collagen type I coated plates of human HepaRG cells were prepared using established methods. Briefly, cryopreserved HepaRG cells were thawed, plated at a density of approximately 100,000 cells/well in HepaRG Thaw, Plate, and General Purpose media (HPRG770, Thermo Fisher Scientific), and incubated for 48 hours. 0.5% DMSO was selected as vehicle control to balance the requisite need of DMSO in HepaRG cultures to maintain differentiation (for example, baseline metabolism, proportions of hepatocytes vs. cholangiocytes), while enabling further hepatic receptor pathway activation (for example, PXR and CAR) in response to chemical exposure. 48 hours after plating, the culture medium was replaced with HepaRG Serum-Free Incudtion Media. Cells were exposed to each test chemical in duplicate and maintained in CO2 incubators for another 48 hours. Chemical plates were thawed to room temperature and 200x concentrations of treatment groups were prepared. 8-point conentration-reponse curves were made with the highest exposure at 100 uM, followed by half-log dilutions, all in 0.5% DMSO. Each test plate contained variouse controls, induction positive controls (1mM phenobarbital), cytotoxicity positive controls ([…] aflatoxin B1), vehicle controls (0.5% DMSO), and total lysis controls (0.5% DMSO). Cell morphology images were taken using an Essen IncuCyte FLR automated microscope, with six 96-well plates imaged in about 24 minutes. Images were captured and exported and JPEG files. Spent culture media was transfered to black-well plates for the LDH assay, and remaining media was sorted at -80 C for later use. Cells were treated with RLT buffer and frozen until shipped for gene expression analysis. Total RNA was isolated from the cell suspension in 75 uL of Buffer RLT (Qiagen, Germantown, MD 20874) by Quintiles/Expression Analysis (Durham, NC) using a custom isolation procedure. Total RNA from each plate well was transferred to a preamplification plate. Fluidigm's 96.96 Dynamic ArrayTM (Fluidigm, Amsterdam, the Netherlands) technology was used for gene expression analyses by quantitative reverse transcription polymerase chain reaction (qRT-PCR, performed by Quintiles/Expression Analysis, Durham, NC)89. Standard TaqManTM Assays (Applied Biosystems/ThermoFisher Scientific, Foster City, CA) were used to assess the expression of 93 genes selected based on their selectivity and sensitivity to important hepatic receptors known to be modulated by environmental chemicals; importance in human hepatocyte functionality; and hepatotoxicity. […]", "values": [
      {"smiles": "O=[Si]=O", "outcome": "inactive"},
      {"smiles": "CC(=O)O", "outcome": "inactive"},
      {"smiles": "CCCCOC(=O)CCCCC(=O)OCCCC", "outcome": "inactive"},
      {"smiles": "O=C(O)CC(O)(CC(=O)O)C(=O)O", "outcome": "inactive"},
      {"smiles": "Cc1ccc(-c2cc(C(F)(F)F)nn2-c2ccc(S(N)(=O)=O)cc2)cc1", "outcome": "inactive"},
      {"smiles": "CCCCCCC(C=O)=Cc1ccccc1", "outcome": "inactive"},
      {"smiles": "O=C(N[C@@H](c1ccccc1)[C@@H]1CCCCN1)c1cccc(C(F)(F)F)c1Cl", "AC50": "50 µM (active)"},
      {"smiles": "Cc1cn([C@H]2C=C[C@@H](CO)O2)c(=O)[nH]c1=O", "outcome": "inactive"},
      {"smiles": "CC(=O)S[C@H](C(=O)N[C@H]1Cc2ccccc2[C@H]2CCC[C@@H](C(=O)O)N2C1=O)C(C)C", "outcome": "inactive"},
      {"smiles": "COC(=O)CCCC(=O)OC", "outcome": "inactive"},
      {"smiles": "CC(COCC(C)OC(=O)c1ccccc1)OC(=O)c1ccccc1", "note": "(stereo not given)", "outcome": "inactive"},
      {"smiles": "CCCC(=O)O", "outcome": "inactive"},
      {"smiles": "CC(C)(C)c1ccccc1", "outcome": "inactive"},
      {"smiles": "NC(=Nc1ccccc1)Nc1ccccc1", "outcome": "inactive"},
      {"smiles": "Cc1occc(=O)c1O", "outcome": "inactive"},
      {"smiles": "COC(=O)[C@H]1[C@H]2C[C@@H]3c4[nH]c5cc(OC)ccc5c4CCN3C[C@H]2C[C@@H](OC(=O)c2cc(OC)c(OC)c(OC)c2)[C@@H]1OC", "outcome": "inactive"},
      {"smiles": "OCC(O)CO", "outcome": "inactive"},
      {"smiles": "CCOCCOCCO", "outcome": "inactive"},
      {"smiles": "O=C1NC(=O)C(c2ccccc2)(c2ccccc2)N1", "outcome": "inactive"},
      {"smiles": "Cc1ccc(C(C)(C)C)c(O)c1", "outcome": "inactive"},
      {"smiles": "CCCCc1nc2cccnc2n1Cc1ccc(-c2ccccc2-c2nnn[nH]2)cc1", "outcome": "inactive"},
      {"smiles": "O=C(O)c1[nH]n(-c2ccc(S(=O)(=O)O)cc2)c(=O)c1N=Nc1ccc(S(=O)(=O)O)cc1", "outcome": "inactive"},
      {"smiles": "CN(C)CCCN1c2ccccc2Sc2ccc(Cl)cc21", "outcome": "inactive"},
      {"smiles": "CC(=O)OCC(COC(C)=O)OC(C)=O", "outcome": "inactive"},
      {"smiles": "OCC(CO)n1cnc(-c2ccc(F)cc2)c1-c1ccnc(Oc2ccccc2)n1", "outcome": "inactive"},
      {"smiles": "COC(=O)CCC(=O)OC", "outcome": "inactive"},
      {"smiles": "CC1=C(C)S(=O)(=O)CCS1(=O)=O", "outcome": "inactive"},
      {"smiles": "CCc1cc(C2=C(C(=O)O)N(c3ccccc3C(F)(F)F)S(=O)(=O)c3ccccc32)cc2c1OCO2", "AC50": "73.3 µM (active)"},
      {"smiles": "CC(=O)[C@@]1(O)CC[C@H]2[C@@H]3CCC4=CC(=O)CC[C@]4(C)[C@H]3CC[C@@]21C", "outcome": "inactive"},
      {"smiles": "CCCCC(CC)CO", "note": "(stereo not given)", "outcome": "inactive"},
      {"smiles": "CCCCCCCCCCCCCCOS(=O)(=O)O", "outcome": "inactive"},
      {"smiles": "CC(C)c1cccc(C(C)C)c1NC(=O)NS(=O)(=O)c1cc(C(C)(C)O)co1", "outcome": "inactive"},
      {"smiles": "CCCCCCCC(=O)OC", "outcome": "inactive"},
      {"smiles": "C/C=C/c1ccc(OC)cc1", "outcome": "inactive"},
      {"smiles": "O=C1OC(c2ccc(O)cc2)(c2ccc(O)cc2)c2ccccc21", "outcome": "inactive"},
      {"smiles": "COc1ccc(OC(F)(F)F)cc1CN[C@H]1CCCN[C@H]1c1ccccc1", "AC50": "79.1 µM (active)"},
      {"smiles": "Oc1ccc(O)cc1", "outcome": "inactive"},
      {"smiles": "CN(C)CCCN(C)CCCN(C)C", "outcome": "inactive"},
      {"smiles": "CC1(C)C(=O)NC(=O)N1CO", "outcome": "inactive"},
      {"smiles": "CN(C)C(=O)NC1(c2ccccc2)CCN(CC[C@@]2(c3ccc(F)c(F)c3)CN(C(=O)c3ccccc3)CCO2)CC1", "outcome": "inactive"}
    ]}
  ]
}
